A selection: hits, their analogues and other compounds. The true share with any hit is near 6.2%.
ATXN2 expr inh: ATXN2 expression inhibition; HEK-293 ATXN2-luciferase reporter, luminescence, 24 h; Potency, µM (series often up to 57 µM), hits mostly inhibitors; 360,000 compounds, 0.72% hits; also: nearly all actives have a fitted effect of over 55% in size
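qHTS (up to 57 uM final) was run with 24 h compound exposure of reporter cells at 37 °C. Each well was multiplexed: SteadyGlo luminescence measured ATXN2-luciferase expression after a fluorogenic Gly-Phe-AFC viability readout (25 uM final).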
KB-3-1 tox: kills parental KB-3-1 adenocarcinoma cells; KB-3-1 viability, CellTiter-Glo ATP luminescence, 72 h; Potency, µM (top dose mostly 46.1 µM), hits mostly cytotoxic; 400,000 compounds, 1.4% hits; also: nearly all actives have a fitted effect of over 60% in size
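Cells are dispensed, compounds pinned in, plates held at 37 °C for 72 h, then CellTiter-Glo is added and luminescence read after 10 minutes. Cell line: parental KB-3-1 in phenol-red-free DMEM, 10% FBS.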
KB-V1 MDR tox: kills drug-selected multidrug resistant KB-V1 cells; Potency, µM (series often up to 46.1 µM), actives largely listed as cytotoxic; 400,000 compounds, 3.4% hits; AID 1347076; KB-V1 MDR cells viability, CellTiter-Glo, 72 h; also: nearly all actives have a fitted effect of over 60% in size
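Cytotoxicity toward P-gp-expressing KB-V1 cells was determined as loss of CellTiter-Glo luminescence after 72 h at 37 degrees C. Compounds were tested in quantitative HTS format across a concentration range, with curves fitted to normalized data.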
HT1080 IDH1KD tx: HT-1080 IDH1 knockdown cell toxicity (counter line). HT-1080 IDH1 knockdown viability, ATP luminescence, 48 h. Potency, µM (top dose mostly 46.1 µM), usual class: cytotoxic. 360,000 compounds, 2% hits. AID 686971
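Luminescent ATP read-out (CellTiter-Glo, 10 min at room temperature) after 48 h compound exposure at 37 °C gave viability of IDH1-knockdown HT-1080 cells. Activity was normalised to DMSO and cell-free wells, then fitted as concentration-response curves.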
S2 tox: cell viability loss in ATXN counter-screen. S2 cells (HEK-293 line with an ATXN2-luciferase reporter) viability, CellTiter-Fluor protease fluorescence, 24 h. Potency, µM (series often up to 56.7 µM), actives largely listed as cytotoxic. 400,000 compounds, 0.49% hits. AID 651635; also: nearly all actives have a fitted effect of over 40% in size
HT1080NT lethal: kills 2HG-producing HT-1080-NT fibrosarcoma cells | HT-1080-NT fibrosarcoma viability, CellTiter-Glo ATP luminescence, 48 h | Potency, µM (series often up to 46.1 µM), usual class: cytotoxic | 360,000 compounds, 1.6% hits | AID 686970;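 also: NT is the 2HG producing partner of a matched IDH1 knockdown line; nearly all actives have a fitted effect of over 55% in size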
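A 48-hour cytotoxicity screen used HT-1080-NT cells plated 2 hours before compound delivery. ATP-based CellTiter-Glo luminescence measured viability, normalized to DMSO and no-cell controls.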
Hits are given with their value; . = inactive; ? = inconclusive; / = no result given; [ ] = dose if it differs, or a comment. Calls follow the shape of the dose curve; as a rule, active = well fitted curve in the direction sought with a large enough effect; inconclusive = small, poorly fitted or top-dose-only effect, or another doubt; inactive = no such curve, though single readings can be large; an effect the other way counts as inactive or inconclusive.

SMILES	ATXN2 expr inh	KB-3-1 tox	KB-V1 MDR tox	HT1080 IDH1KD tx	S2 tox	HT1080NT lethal
Cc1cc(C)nc(N2CCC(C(=O)NCCc3ccc(F)cc3)CC2)n1	.	.	13µM	.	.	.
CCOC(=O)C1=C(N)n2c(s/c(=C\c3cccs3)c2=O)=C(C(=O)OCC)C1c1cccs1 (centres undefined)	.	10µM	13µM	2.6µM	.	?
CCOC(=O)C(CC)(CC)C(=O)/C=C/c1ccc(Br)cc1	.	20.6µM	18.4µM	?	.	?
COc1ccc(C(=O)OCC(=O)c2ccc3[nH]c(=O)[nH]c3c2)c(OC)c1OC	.	.	.	.	.	.
COc1cc(C(CCN2CCCC(C)C2)c2c(OC)cc(OC)c3c(-c4ccccc4)cc(=O)oc23)cc(OC)c1OC (centres undefined)	?	?	.	?	/	18µM
COc1ccc(-c2cnc(C)o2)cc1S(=O)(=O)Nc1c(C)cc(C)cc1C	.	.	.	/	?	/
CCc1noc(-c2ccc(N3CCCCC3)c([N+](=O)[O-])c2)n1	.	.	.	/	.	/
Cc1cccc(Oc2nc(-c3ccccn3)nc3ccccc23)c1	.	.	?	16µM	?	?
Cc1cc(N2CCN(C)CC2)nc2ccc(NC(=S)NCCN3CCc4ccccc4C3)cc12	/	.	.	.	/	.
Cc1ccc2[nH]c(CSc3nnc(NC(=O)COc4ccccc4Cl)s3)cc(=O)c2c1	.	.	.	/	.	/
Cc1cc(NC(=O)c2cc(-c3cccc(Cl)c3)on2)n(-c2ccccc2)n1	.	.	?	/	.	/
CCCS(=O)(=O)N1CC(=O)N(c2ccc(C)c(Cl)c2)C(C)(C(=O)NC2CCCCCC2)C1 (centres undefined)	/	.	.	/	/	/
Oc1ccccc1C(=S)N1CCN(c2cccc(Cl)c2)CC1	.[11.3 µM]	.	.	.	.	.
COC(=O)Nc1ccc(S(=O)(=O)N2CCCc3ccccc32)cc1	.	1.5µM	1.2µM	1.4µM	?	8.9µM
CC[C@]12c3[nH]c4cc(CCC(=O)N(C)C)ccc4c3CCN1C(=O)[C@@H](CC(=O)NCCN1CCOCC1)C[C@@H]2C(=O)N1CCN(C(=O)c2ccco2)CC1	.	.	.	.	.	.
C=CCn1c(SCc2nc3cc(C(=O)OC)ccc3c(=O)[nH]2)nc2sc(CC)cc2c1=O	.	.	5.17µM	.	?	.
CC(=O)Nc1cccc(-c2ccnc3c2CC(C(=O)NCCC(F)(F)F)O3)c1 (centres undefined)	.	?	.	21µM	?	?
CCN(CC)S(=O)(=O)c1cccc(NC(=O)Nc2cccc(C(F)(F)F)c2)c1	22µM	7.3µM	8.2µM	21µM	?	?
CCOC(=O)c1sc2nc(OCc3cccnc3)cc(C)c2c1N	.	.	?	.	.	.
CC(=O)Nc1ccc(CN(C)c2c(C)nc3ccc(C(=O)NCCc4ccccn4)cn23)cc1	.	.	.	.	.	.
COc1cccc2cc(-c3nnc(SCC(=O)Nc4ccc(NC(C)=O)cc4)n3C)oc12	.	?	.	.	.	.
COc1ccc(NC(=O)c2nc[nH]c2C(=O)Nc2ccccc2C)cc1	.	5.8µM	?	?	.	?
OC[C@H]1O[C@@H](n2cnc3c2NC=NC[C@@H]3O)C[C@H]1O	.	/	/	/	/	/
O=C(Nc1cccc2ccccc12)/C(=C/c1ccc([N+](=O)[O-])cc1)NC(=O)c1ccccc1	.	.	4.61µM	.	.	.
COCC(C)NC(=O)CCS(=O)(=O)c1nc(-c2ccc(OC)cc2)cc(C(F)(F)F)n1 (centres undefined)	?	.	.	23.1µM	?	?
SMILES	ATXN2 expr inh	KB-3-1 tox	KB-V1 MDR tox	HT1080 IDH1KD tx	S2 tox	HT1080NT lethal
CC(C)C(Cl)=NOC(=O)Nc1ccc(F)cc1	?	.	.	16µM	21µM	.
CC(=O)N1CCN(C(=O)c2cc(C)nc3ccccc23)CC1	/	.	.	.	.	.
COc1cc(C(=O)N2CCN(CCc3ccccn3)CC2)cc(OC)c1OC	.	.	.	/	.	/
COc1ccc(-n2nc(C(=O)Nc3ccc(C)cn3)c3c4ccccc4n(C)c3c2=O)cc1	.	.	.	/	.	/
Cn1cc(S(=O)(=O)N2CCCCC2)cc1C(=O)N1CCN(c2ccccc2F)CC1	.	.	.	/	.	/
COc1ccc(C(C)(O)c2nc(-c3cccc(O)c3)cs2)cc1 (centres undefined)	.	?	.	8.2µM	?	?
